13 molecules from PubChem BioAssay can be followed below.

Assay [1] in a line: inhibitors of TNFa-induced NFkB p65 translocation, primary screen, imaging, HUVEC, MLSMR starter and 10KST1 sets (AID 438;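 active = inhibition above 20% together with a positive visual image hit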;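 also: compound added about 3h40 before a 20 min TNFalpha stimulation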;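 as to inhibition: signal is the nuclear over cytoplasmic p65 intensity ratio per well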). The note with it: HUVEC TNFa-induced p65 nuclear translocation; cell count: measured here: nuclei count (cytotoxicity indicator), at 2.08 µM; inhibition: at 2 µM, stronger effect = higher value, 0% TNFa-plus-vehicle, 100% no-TNFa wells.
Assay [2] is described as follows: reduction of polyQ htt aggregates in cells – imaging, exon1htt(103Q)mCFP cells, high-content imaging, primary screen (AID 483;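 active = visual image review flags a hit and inhibition of aggregation exceeds 20%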;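 also: compound exposure lasted 3 days before fixation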;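 as to nuclei count: percent of the per-plate median nuclei count of sample wells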). The note with it: exon1htt(103Q)mCFP cell line, aggregate imaging, at 2 µM; inhibition of aggregation: stronger effect = higher value; nuclei count: measured here: cell count, toxicity.
Assay [3] in a line: endothelial E-selectin expression blockers – imaging, HUVEC, immunofluorescence, MLSMR starter and 10KST1 sets, primary screen (AID 487).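 As to inhibition: signal is fraction of cell area covered by stained E-selectin grains.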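 As to nuclei count: 100% = median nuclei count of all wells on the same plate.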 The note with it: HUVEC TNFalpha-induced E-selectin immunofluorescence imaging, at 2 µM; inhibition: stronger effect = higher value; nuclei count: measured here: cell number, toxicity.
The target of assay [4] is Voltage-gated potassium channel subunit beta-2 (Rattus norvegicus) (UniProt P62483). The experiment in a line: inhibitors of rat Kvbeta2 reductase activity – biochemical, NADPH fluorescence, primary screen (AID 622;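 active = fluorescence slope higher than the sample average by over 3 SD, cut at about -0.22 in these data, passing the limit was not always enough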;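 also: slope of raw intensity against log time taken from 70 to 1610 s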). As to conditions: recombinant KvBeta, 4-cyanobenzaldehyde reduction, at 10 µM, stronger effect = higher value.
Voltage-gated potassium channel subunit beta-2 (Rattus norvegicus), sequence (P62483 whole entry, looked up): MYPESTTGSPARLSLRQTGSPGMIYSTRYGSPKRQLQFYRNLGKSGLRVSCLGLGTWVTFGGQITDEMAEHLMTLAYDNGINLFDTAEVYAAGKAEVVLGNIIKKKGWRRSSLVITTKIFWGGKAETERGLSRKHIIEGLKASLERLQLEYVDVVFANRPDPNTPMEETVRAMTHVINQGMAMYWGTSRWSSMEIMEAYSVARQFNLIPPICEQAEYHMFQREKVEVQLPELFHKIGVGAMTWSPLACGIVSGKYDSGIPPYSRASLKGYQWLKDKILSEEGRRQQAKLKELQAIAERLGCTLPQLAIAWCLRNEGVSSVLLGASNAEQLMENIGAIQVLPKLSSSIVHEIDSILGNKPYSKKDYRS
For assay [5] the target is unchanged. Nature of the assay: enhancers of rat Kvbeta2 NADPH turnover – biochemical, NADPH fluorescence, primary screen (AID 623;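 active = NADPH fluorescence slope more negative than the mean of all samples by about 3 SD, 99.7% confidence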;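 also: fluorescence intensity change per second fitted from 20 to 320 s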). The note with it: Recombinant KvBeta, NADPH fluorescence decrease slope, 10 min; at 10 µM; stronger effect = lower value.
Assay [6] has as its target Alpha-2C adrenergic receptor (Homo sapiens) (UniProt P18825). Nature of the assay: compounds altering alpha2C-coupled GIRK flux – cell-based, HEK293 alpha2C/GIRK1/2, thallium flux, primary screen (AID 624;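 active = fluorescence slope after compound addition differing from the mean of all screened samples at 99.7% confidence, in either direction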;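 also: slope of fluorescence ratio to pre-addition baseline per second over 15 to 24 s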). As to conditions: thallium flux BTC fluorescence, at 10 µM, actives lie on both sides.
Assay [7] in a line: blockers of RIG-like receptor reporter activation – cell-based, Sendai virus stimulus, luciferase, 10K MLSCN set, TLR/RLR signaling modifier project, primary screen (AID 602276;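 active = inhibition at or above 50% at 10 µM; inactive = inhibition below 50%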;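 also: firefly luciferase from ISG56 promoter only with Renilla not read in this screen; 0% = Sendai virus plus DMSO and 100% = medium plus DMSO without virus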). The note with it: HEK293 RL24 IRF3 luciferase reporter, at 10 µM, stronger effect = higher value. (A reporter such as luciferase makes a cellular process visible.)
The nature of assay [8]: TLR3 IRF3 reporter activation blockers – cell-based, poly I:C stimulus, luciferase, 10K MLSCN set, primary screen (AID 602277;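 active = inhibition of the reporter signal at or above 50%; inactive = inhibition below 50%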). The note with it: HEK293-TLR3 RL24 IRF3 luciferase reporter, at 10 µM, stronger effect = higher value.

Active and inactive are the calls of the source.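 The calls were made as follows, unless noted: active = visually confirmed hit in the image check and inhibition above 20%; inconclusive = visually confirmed hit but inhibition not above 20%; inactive = no visual hit in the image check.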

Alpha-2C adrenergic receptor (Homo sapiens), sequence (P18825 whole entry, looked up): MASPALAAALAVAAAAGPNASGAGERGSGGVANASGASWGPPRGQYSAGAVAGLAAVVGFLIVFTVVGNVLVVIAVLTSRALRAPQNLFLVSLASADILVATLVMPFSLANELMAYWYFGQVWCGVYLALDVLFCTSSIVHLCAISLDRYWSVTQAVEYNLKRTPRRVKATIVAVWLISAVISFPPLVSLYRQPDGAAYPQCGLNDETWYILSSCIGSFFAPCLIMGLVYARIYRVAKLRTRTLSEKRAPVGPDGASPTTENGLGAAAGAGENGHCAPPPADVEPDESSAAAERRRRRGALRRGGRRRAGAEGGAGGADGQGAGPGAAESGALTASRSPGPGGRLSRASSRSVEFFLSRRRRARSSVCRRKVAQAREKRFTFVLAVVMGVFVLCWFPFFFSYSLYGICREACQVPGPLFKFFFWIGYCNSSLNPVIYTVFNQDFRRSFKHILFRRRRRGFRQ

Broadly, the inhibition is the relative decrease from the control value, in per cent. For `C(=N/n1c2ccccc2c2ccccc21)/c1ccco1`, the cell count in assay [1] was 360. Also, the inhibition in assay [1] is -2% (inactive); in assay [3], 2.6% (inactive); in assay [7], 12% (inactive); in assay [8], 29.6% (inactive). The inhibition of aggregation in assay [2] is -20.7% (inactive). Moreover, the nuclei count in assay [2] amounted to 102%; in assay [3], 109%. Also, the fluorescence slope in assay [4] was -0.417 (inactive). Also, the NADPH fluorescence slope in assay [5] was -0.000138 (inactive). In assay [6], the slope is 0.00632 (inactive).
Regarding `COc1ccc(CC(NC(C)=O)C(=O)N2CCN(C(=O)N(C(C)C)C(C)C)CC2)cc1` (stereo not drawn), the cell count in assay [1] turned out to be 309. The inhibition in assay [1] is -4% (inactive); in assay [3], -29.4% (inactive); in assay [7], 4.31% (inactive); in assay [8], 3.57% (inactive). Moreover, the inhibition of aggregation in assay [2] is -9.5% (inactive). Moreover, the nuclei count was found to be 91.9% in assay [2] and 100% in assay [3]. Also, the fluorescence slope in assay [4] is -0.397 (inactive). Moreover, the NADPH fluorescence slope in assay [5] is -6.6e-05 (inactive). The slope in assay [6] was 0.00701 (inactive).
In the case of `C=CCn1c(SCC(=O)Nc2cccc(OC)c2)nnc1-c1cccnc1`, the cell count in assay [1] came to 619. Moreover, the inhibition was -4.8% (inactive) in assay [1], -52.7% (inactive) in assay [3], 10.5% (inactive) in assay [7] and 16.9% (inactive) in assay [8]. Besides, the inhibition of aggregation in assay [2] was 0.3% (inactive). In addition, the nuclei count came to 118% in assay [2] and 104% in assay [3]. Besides, the fluorescence slope in assay [4] was -0.527 (inactive). Besides, in assay [5], the NADPH fluorescence slope is -9.5e-06 (inactive). For the same molecule, the slope in assay [6] is 0.00671 (inactive).
Take `CCN1CCCC1CNC(=O)CS(=O)(=O)Cc1nc(-c2ccccc2C)oc1C` (stereo not drawn): the cell count in assay [1] is 834. The inhibition in assay [1] is -0.6% (inactive); in assay [3] it was -87.9% (inactive); in assay [7], 5.3% (inactive); in assay [8] it was 46.5% (inactive). For the same molecule, the inhibition of aggregation in assay [2] is 3.2% (inactive). The nuclei count in assay [2] came to 104%; in assay [3], 126%. The fluorescence slope in assay [4] was -0.511 (inactive). In assay [5], the NADPH fluorescence slope was -3e-05 (inactive). Further, the slope in assay [6] was 0.00452 (inactive).
`CCN(CC)C(=O)C1CCCN(c2ncnc3c2cnn3-c2ccc(Cl)cc2)C1` (stereo not drawn): the cell count in assay [1] stood at 745. Also, the inhibition in assay [1] is -5.2% (inactive); in assay [3], -21.1% (inactive); in assay [7], 10.8% (inactive); in assay [8] it was 53.6% (active). The inhibition of aggregation in assay [2] was 0.8% (inactive). Moreover, the nuclei count is 103% in assay [2] and 109% in assay [3]. Further, the fluorescence slope in assay [4] is -0.543 (inactive). In addition, the NADPH fluorescence slope in assay [5] is -1.7e-05 (inactive). In assay [6], the slope is 0.00713 (inactive).
Turning to `CN1CCN(C(c2cccc(C(F)(F)F)c2)c2nnnn2C(C)(C)C)CC1` (stereo not drawn), in assay [1], the cell count was determined as 337. For the same molecule, the inhibition in assay [1] was -6% (inactive); in assay [3], -68.4% (inactive); in assay [7], 19.1% (inactive); in assay [8], 22.7% (inactive). The inhibition of aggregation in assay [2] is 32.7% (inactive). Further, the nuclei count in assay [2] stood at 73.7%; in assay [3], 94.8%. Besides, the fluorescence slope in assay [4] was -0.591 (inactive). In assay [5], the NADPH fluorescence slope is -2.7e-05 (inactive). In addition, the slope in assay [6] is 0.00442 (inactive).
As for `CCN(CC)CCCN1C(=O)C(O)=C(C(=O)c2ccco2)C1c1ccc(C)o1` (stereo not drawn), the cell count in assay [1] was 330. Also, the inhibition is 22.9% (inactive) in assay [1], -22.2% (inactive) in assay [3], 8.72% (inactive) in assay [7] and 8.23% (inactive) in assay [8]. In addition, the inhibition of aggregation in assay [2] is -17.3% (inactive). In addition, the nuclei count stood at 106% in assay [2] and 99.7% in assay [3]. Besides, in assay [4], the fluorescence slope was -0.607 (inactive). Moreover, the NADPH fluorescence slope in assay [5] is -3.7e-05 (inactive). Moreover, in assay [6], the slope is 0.00682 (inactive).
As for `COc1ccc(C2=NO[C@@H]3C(=O)N(c4cccc(C)c4C)C(=O)[C@H]23)cc1OC`, in assay [1], the cell count was found to be 599. In addition, the inhibition in assay [1] was -12.3% (inactive); in assay [3], -41.7% (inactive); in assay [7], -20.9% (inactive); in assay [8], -5.53% (inactive). Besides, in assay [2], the inhibition of aggregation was 10% (inactive). Further, the nuclei count in assay [2] stood at 91.7%; in assay [3], 105%. For the same molecule, the fluorescence slope in assay [4] is -0.588 (inactive). Besides, the NADPH fluorescence slope in assay [5] was -4.9e-05 (inactive). Besides, the slope in assay [6] was 0.00915 (inactive).
In the case of `Cc1cccc2c1nc(-c1ccccc1)n1cnnc21`, in assay [1], the cell count stood at 345. The inhibition in assay [1] is -10.7% (inactive); in assay [3], -58% (inactive); in assay [7] it was -15.9% (inactive); in assay [8] it was -12.4% (inactive). The inhibition of aggregation in assay [2] is -2.7% (inactive). Besides, the values for the nuclei count in assay [2] and in assay [3] were 73% and 114%, respectively. Besides, the fluorescence slope in assay [4] was -0.452 (inactive). The NADPH fluorescence slope in assay [5] is -2.6e-08 (inactive). In addition, the slope in assay [6] was 0.00423 (inactive).
`CCOC(=O)c1ccc(NS(=O)(=O)c2ccc3c(c2)oc(=O)n3C)cc1`: the cell count in assay [1] worked out at 467. The inhibition was 1.3% (inactive) in assay [1], 10.3% (inactive) in assay [3], -7.08% (inactive) in assay [7] and 14% (inactive) in assay [8]. Moreover, the inhibition of aggregation in assay [2] was 25.3% (inactive). Besides, the nuclei count in assay [2] was 72.9%; in assay [3], 107%. Also, the fluorescence slope in assay [4] was -0.602 (inactive). Besides, the NADPH fluorescence slope in assay [5] is -1.1e-05 (inactive). Besides, the slope in assay [6] was 0.00688 (inactive).
For `COc1ccc2c(c1OC)C(=O)OC2CC(=O)c1ccc(O)cc1` (stereo not drawn), the cell count in assay [1] amounted to 556. Further, the inhibition in assay [1] was -1.1% (inactive); in assay [3], 43.4% (inactive); in assay [7], 4.78% (inactive); in assay [8], 26.9% (inactive). In assay [2], the inhibition of aggregation is -3.9% (inactive). The nuclei count in assay [2] was determined as 114%; in assay [3] it was 42.6%. Besides, the fluorescence slope in assay [4] was -0.447 (inactive). The NADPH fluorescence slope in assay [5] is -4.1e-05 (inactive). In assay [6], the slope was 0.00258 (inactive).
As for `CCC(CO)Nc1ncnc2c1cnn2-c1ccc(Cl)cc1` (stereo not drawn), the cell count in assay [1] came to 550. The inhibition in assay [1] was 10% (inactive); in assay [3] it was 10.3% (inactive); in assay [7], 38.4% (inactive); in assay [8] it was -14% (inactive). Moreover, in assay [2], the inhibition of aggregation is 7.5% (inactive). Also, the nuclei count in assay [2] came to 101%; in assay [3], 111%. For the same molecule, the fluorescence slope in assay [4] is -0.54 (inactive). Besides, the NADPH fluorescence slope in assay [5] was -1.3e-05 (inactive). Moreover, in assay [6], the slope was 0.00667 (inactive).
`CCCCCn1c(CN2CCN(C(=O)OCC)CC2)nc2c1c(=O)[nH]c(=O)n2C`: the cell count in assay [1] stood at 245. Also, the inhibition is 0.8% (inactive) in assay [1], 16.4% (inactive) in assay [3], 28.1% (inactive) in assay [7] and 19.9% (inactive) in assay [8]. The inhibition of aggregation in assay [2] is 10.4% (inactive). The nuclei count in assay [2] stood at 105%; in assay [3], 78.3%. For the same molecule, the fluorescence slope in assay [4] was -0.564 (inactive). For the same molecule, the NADPH fluorescence slope in assay [5] is 7.1e-06 (inactive). Moreover, the slope in assay [6] is 0.00615 (inactive).
